Platelet DG rel: inhibitors of platelet dense granule secretion, primary screen, cell-based, MLPCN, human platelets; inhibition, %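 (compounds screened at 7.5 µM in platelet-rich plasma)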; human platelet-rich plasma, SFLLRN dense granule ATP release, luminescence; AID 1663, 2009; actives 0.22% (n = 300,000);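 active = mean replicate score, as percent of positive control, at or above 50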
MPTP block: mitochondrial permeability transition pore inhibitors, primary screen, biochemical, isolated mouse mitochondria, absorbance | Ca2+ swelling absorbance, 30 min | inhibition, % at 10 µM | actives 1.4% (n = 360,000);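 active = inhibition of 50% or more, scaled per plate between neutral and stimulator controls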;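 also: 0% = DMSO wells given calcium and 100% = 1 mM EGTA wells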
HSF1 activator: HSF-1 activators, primary screen, NIH3T3-HGL cells, MG132 stress, luminescence, single point. NIH3T3-HGL HSF-1 luciferase reporter, 8 h; 100% = twice DMSO control signal. activation, % at 9 µM. actives 1.7% (n = 300,000). AID 504408, 2011;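 active = mean replicate activation of at least 50% with a set share of replicates each reaching 50%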;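 also: 0% = median of the neutral control wells and 100% = twice that signal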
HSP90 refold inh: HSP90 inhibitors, primary screen, cell lysate, luminescence; Heat shock protein HSP 90 (rabbit reticulocyte lysate; luciferase refolding); Rabbit reticulocyte lysate, luciferase refolding luminescence, 3 h; inhibition, % at 5.6 µM; actives 0.91% (n = 290,000); AID 1789, 2009;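 active = inhibition above the screen-wide mean plus 3 SD, computed separately per campaign, cut at about 16% in these data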;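 also: 0% = DMSO wells and 100% = 60 µM geldanamycin wells; inhibitors lower the luminescence because luciferase stays unfolded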
dFosB act: activators of delta FosB homodimer, primary screen, biochemical, fluorescence polarization, TAMRA-CDK5 oligo, single point; purified delta FosB; percent of positive-control signal above neutral wells; activation, % at 25 µM; actives 0.99% (n = 340,000);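 active = mean activation above about 17%, with every replicate also reaching it, limit read from the data, passing the limit was not always enough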
Target sequence (P13346 whole entry, looked up): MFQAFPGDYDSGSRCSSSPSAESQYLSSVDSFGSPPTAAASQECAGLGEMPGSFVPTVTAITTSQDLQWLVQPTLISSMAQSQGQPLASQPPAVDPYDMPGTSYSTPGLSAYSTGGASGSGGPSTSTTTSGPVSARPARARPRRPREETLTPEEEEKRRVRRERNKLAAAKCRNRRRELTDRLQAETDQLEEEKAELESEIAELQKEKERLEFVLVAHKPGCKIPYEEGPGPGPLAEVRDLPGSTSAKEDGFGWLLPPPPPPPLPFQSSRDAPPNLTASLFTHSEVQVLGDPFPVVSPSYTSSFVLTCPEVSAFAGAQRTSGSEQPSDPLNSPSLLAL
HSF1 inh: HSF1 inhibitors in luciferase reporter cells, primary screen, cell-based, NIH3T3, luminescence; NIH3T3-HGL HSE-luciferase, MG132-induced, luminescence 8 h; hits give low values; activity change, negative = inhibition, % at 7.5 µM (by protocol); actives 0.77% (n = 300,000);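 active = more than half of replicate wells show activity change below -50%, luminescence cut by over half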;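 also: luciferase reports HSF-1 transcriptional activity via heat shock element; 0% = median of DMSO wells and -100% = zero luminescence signal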
* = called active by the depositor; · = no result shown; ! = not confirmed by another sample. Rows were chosen to be rich in hits. Some 4.9% of all compounds tested hit in one or more screens of this group.

SMILES	Platelet DG rel	MPTP block	HSF1 activator	HSP90 refold inh	dFosB act	HSF1 inh
Cc1cc2c(cc1S(=O)(=O)N1CCN(c3ccc(Cl)cc3)CC1)OCCN2C	8	1	3	-2	-7	5
COc1ccc(OC)c2sc(N(CCCN(C)C)C(=O)CCS(=O)(=O)c3ccccc3)nc12	2	-2	5	·	-4	3
O=S(=O)(CCSc1nc2ccccc2s1)c1nc2ccccc2s1	1	2	95*	1	-11	62
CC(C)c1ccc(N(C(=O)c2csnn2)C(C(=O)NC2CCCC2)c2ccncc2)cc1 (stereo not drawn)	10	-2	53*	4	-15	21
COc1ccc(C(C#N)=C2C=CC(=NO)C=C2)cc1	1	7	168*	13	-12	118
Cc1ccccc1S(=O)(=O)N(C)C[C@H]1OCc2cnnn2CCCC(=O)N([C@H](C)CO)C[C@H]1C	·	-1	·	·	·	·
CC(=O)c1ccc(OCC(O)CN2CCN(Cc3ccc4c(c3)OCO4)CC2)cc1 (stereo not drawn)	6	-1	-7	2	-1	-61*!
Cc1ccc(C)c(Cn2nnc3c(=O)[nH]c(C4CCN(C(=O)c5cccs5)CC4)nc32)c1	-6	-1	76*	0	-11	27
Cc1cc(OCCCCNC(C)C)cc(C(C)C)c1	-12	3	6	-6	-5	2
COC(=O)Cc1ccc(NC(=S)NCc2ccccc2Cl)cc1	11	4	13	-1	-3	-9
CC(C)N1CCC1(C)C(=O)Nc1ccc(-n2cccc2)cc1 (stereo not drawn)	·	1	·	·	·	·
NNC(=O)c1cc2ccccc2cc1O	-4	0	11	0	-6	-3
N=C1S/C(=C\c2ccco2)C(=O)N1c1ccc2c(c1)OCO2	0	0	32	-3	-2	13
N=C1C(=O)OCC1c1ccccc1NC(=O)CN1CCOCC1 (stereo not drawn)	0	-1	-8	-8	-1	-2
Cc1ccccc1/C=C1\CCCc2ccccc2C1=O	-3	0	18	-5	4	14
CN(C)C(CN=C1NS(=O)(=O)c2ccccc21)c1ccco1 (stereo not drawn)	10	0	-1	-2	-11	5
CC(C)(CO)CNC(=O)CCc1nnc(-c2ccc(-c3ccccc3)cc2)o1	-17	0	-5	-2	-9	-8
CSc1cccc(NC(=O)c2cnn3ccccc23)c1	12	-1	81*	1	0	52
O=C(CN1C(=O)/C(=C/c2ccc(Cl)cc2)SC1=S)NC1C=CS(=O)(=O)C1 (stereo not drawn)	-10	1	7	-3	23*	6
Cn1c(CN2CCN(c3ccc(Cl)cc3)CC2)nc2ccccc21	3	-1	64*	-1	-9	22
CC(C)=C(C#N)c1nc2ccccc2s1	15	0	-7	1	-3	-4
COc1cc(NC(=O)c2ccccc2)c(OC)cc1NC(=O)CSc1[nH]c(=O)cc(C)c1C#N	71*	0	14	4	5	-4
Cc1ccc2sc(N(CCCN(C)C)C(=O)CCS(=O)(=O)c3ccccc3)nc2c1C	6	0	111*	1	7	75
O=C(COC(=O)c1n[nH]c(=O)c2ccccc12)NCc1ccccc1	·	-2	·	·	9	·
COc1ccccc1C(=O)Nc1ccc2c(c1)CCCN2C(=O)c1ccccc1	54*	-2	17	-5	-2	8
SMILES	Platelet DG rel	MPTP block	HSF1 activator	HSP90 refold inh	dFosB act	HSF1 inh
CC1C(=O)C(C)C(c2ccco2)NC1c1ccco1 (stereo not drawn)	-1	2	-71	-3	-3	-64*
COC(=O)CNC(=O)COC(=O)/C=C/c1ccc2ccccc2n1	2	-3	14	1	0	2
Cn1c(-c2ccccc2)cnc1SCC(=O)N1CCCc2ccccc21	-19	2	67*	1	-6	17
O=S1(=O)NC(=NCC(c2ccco2)N2CCCCC2)c2ccccc21 (stereo not drawn)	-8	2	85*	-1	1	38
COc1ccc2nc(NC(=O)Cc3cccs3)sc2c1	2	0	65*	1	0	37
c1ccc2c(c1)OCC(c1csc3ncnc(N4CCOCC4)c13)O2 (stereo not drawn)	-4	2	-66	0	2	-57*
O=C1C(N2CCOCC2)=C(n2nnc3ccccc32)C(=O)c2ccccc21	-2	4	48	41*	-6	33
O=C(Cc1ccc(Br)cc1)NC1CCSC1=O (stereo not drawn)	1	-1	-8	0	5	-5
Oc1ccc(-c2nc(-c3ccc(F)cc3)c(-c3ccncc3)[nH]2)cc1	·	1	·	·	-9	·
CCN1C(=O)/C(=C\c2ccc3c(c2)OCO3)C(C(=O)OC)=C1C	-3	1	63*	0	-3	26
COc1ccc(N/C=C(\C#N)S(=O)(=O)c2ccc(Cl)cc2)c(OC)c1	3	1	22	2	-3	-3
COc1cccc(CN(C)C(=O)CSc2nc3ccccc3[nH]2)c1OC	5	-2	13	0	-3	6
Cc1nn(C)c(Sc2ccccn2)c1[N+](=O)[O-]	9	-2	0	0	-7	-4
CCC(=O)N1CCN(c2ccc(NC(=O)COc3ccccc3Cl)cc2)CC1	-1	-3	41	2	1	11
CCc1cc(SC#N)cc(C)c1NC(=O)CCl	-14	1	113*	8	-2	71
CC(C)c1cc2c(c(O)c1O)[C@@]13CCCC(C)(C)C1CC2OC3=O (stereo partly drawn)	-9	7	66*	2	-13	53
Cc1c(C#N)c(O)n(CCO)c(=O)c1N=Nc1ccc2c(c1)COC2=O	7	2	67*	15	1	67
CC(=O)Nc1ccc(NC(=O)c2cccc(-c3cc4ccccc4oc3=O)c2)cc1	-4	0	25	-3	5	15
